ALR inh: blocks human ALR sulfhydryl oxidase activity | P55789 | purified ALR, DTT oxidation, H2O2 HRP-luminol luminescence | inhibition, % (test concentration not listed) | hit rate 3.8% among 290,000 | AID 485317;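 active = mean replicate inhibition above about 79%, with every replicate also reaching it, limit read from the data; inconclusive = only one of the two criteria met; inactive = mean below limit and not every replicate reaching it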
PP5 primary: blocks human protein phosphatase 5 activity | P53041 | AID 1987 | hit rate 0.18% among 320,000 | purified PP5c, OMFP substrate fluorescence | inhibition, % at 6.7 µM;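 active = inhibition above the campaign's mean inhibition across all tested compounds plus 3 SD, cut at about 9.5% in these data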;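 note: 0% = DMSO only and 100% = 100 µM cantharidin control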
Target sequence (P53041 whole entry, looked up): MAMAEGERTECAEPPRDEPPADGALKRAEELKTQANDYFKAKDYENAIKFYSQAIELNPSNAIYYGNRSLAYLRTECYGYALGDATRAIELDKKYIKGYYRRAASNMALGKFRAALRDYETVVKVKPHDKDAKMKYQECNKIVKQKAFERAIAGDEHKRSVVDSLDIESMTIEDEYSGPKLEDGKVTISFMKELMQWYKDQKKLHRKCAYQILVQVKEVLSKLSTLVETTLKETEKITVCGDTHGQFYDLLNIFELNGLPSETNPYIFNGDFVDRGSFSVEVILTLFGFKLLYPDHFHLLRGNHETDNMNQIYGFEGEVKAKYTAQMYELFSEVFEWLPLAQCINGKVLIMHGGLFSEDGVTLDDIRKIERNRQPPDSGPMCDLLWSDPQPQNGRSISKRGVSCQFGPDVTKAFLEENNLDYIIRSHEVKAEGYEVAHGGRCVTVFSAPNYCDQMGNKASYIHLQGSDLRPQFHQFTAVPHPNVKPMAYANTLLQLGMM
PP1 inh: PP1-alpha (human) inhibition in PP5 counter-screen. inhibition, % at 6.7 µM. P62136. AID 2235. purified PP1alpha, OMFP fluorescence. hit rate 0.9% among 320,000;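 active = inhibition above the mean inhibition of all tested compounds plus 3 SD, computed separately for each screening campaign, cut at about 15% in these data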
Calb FLC: affects C. albicans growth with fluconazole. C. albicans CaCi-2 (fluconazole-resistant clinical isolate) + fluconazole, Alamar Blue growth, 48 h. growth inhibition, % (no concentration beside the values). hit rate 0.57% among 300,000. AID 1979;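 active = growth inhibition above about 58% in most replicates, limit read from the data, passing the limit was not always enough; inconclusive = exactly half the replicates above a set limit; inactive = most replicates below a set limit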;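 note: all wells also contain fluconazole at 8 µg/ml as a sub-toxic cotreatment; 0% = median of DMSO wells and 100% = median of geldanamycin control wells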
CSC inhib: blocks cancer stem cells; cancer stem cell-like cells viability, luminescence; inhibition, % at 7.5 µM; hit rate 1.1% among 300,000; in the data active = inhibition above about 75%; inconclusive = no clear call, values can overlap the other calls; tested in HMLE shEcad cells
PP5 conf: PP5 (human) inhibition, confirmation; hit rate 22% among 460; shares compounds with PP5 primary; Purified PP5, fluorogenic phosphatase substrate, fluorescence; inhibition, % at 6.7 µM; in the data active = inhibition above about 9.5%
PP1 counter 3x: PP1 phosphatase inhibition, counter-screen for PP5 inhibitors | hit rate 4% among 460 | shares compounds with PP5 primary | PP1 enzyme, fluorescent phosphatase substrate | inhibition, % at 6.7 µM; in the data active = inhibition above about 16%
PP1 inh confirm: confirmation of human PP1 phosphatase inhibitors; hit rate 52% among 1,900; inhibition, % at 6.7 µM; shares compounds with PP1 inh; purified PP1alpha, OMFP substrate fluorescence;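 active = mean PP1 inhibition above a set limit taken from the earlier primary screen, cut at about 15% in these data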
PP5 counter: counter-screen for PP1 inhibitors: human PP5 phosphatase inhibition. shares compounds with PP1 inh. purified PP5c, OMFP fluorescence. inhibition, % at 6.7 µM. hit rate 4% among 1,900;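 active = mean PP5 inhibition over triplicate wells above about 9.5% taken from the earlier PP1 screen, limit read from the data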
* marks the source's active call; other numbers are inactive results; ? = inconclusive; . = no result given. An excerpt weighted towards active compounds, which were near 5.4% of everything screened.

SMILES | ALR inh | PP5 primary | PP1 inh | Calb FLC | CSC inhib | PP1 inh confirm | PP5 counter | others
O=C(O)C1C2CCC(O2)C1C(=O)Nc1cccc(Br)c1 (configuration not stated) | -7 | 69* | 69* | 0 | 1 | 9 | 19*
Cc1cc(O)c2c(c1)C(=O)C13C(=C2O)C(=O)[C@H]2[C@@H](O)[C@@H]1[C@H]1[C@H](O)[C@@H]3C(=O)C3=C(O)c4c(O)cc(C)cc4C(=O)C312 (some centres not stated) | . | 3 | 40* | . | 73 | 34* | -2
O=C(/C=C/C=C/c1ccccc1)CC1(O)C(=O)Nc2ccccc21 (configuration not stated) | 8 | -2 | -3 | -19 | -5 | . | .
COC(=O)C1=C(c2cccc(OCc3ccccc3)c2)C[C@@H]2CC[C@H]1N2C(=O)NCc1ccc(N(C)C)cc1 | 2 | 4 | 9 | . | 64 | . | .
CCOc1ccc(-c2cc(C)[n+](CCc3ccc(OC)c(OC)c3)c(-c3ccc(OCC)cc3)c2)cc1 | -10 | . | . | 64 | 33 | . | .
CCCCn1c(NC(=O)c2ccco2)c(C(=O)OCC)c2nc3ccccc3nc21 | 63 | 9.6* | 5 | 28 | 11 | . | . | PP5 conf=37*;PP1 counter 3x=8
COc1ccc(-n2c(O)c(/C(C)=N/Nc3ccccc3)c(=O)[nH]c2=O)cc1 | -13 | -1 | -2 | -4 | -6 | . | .
Clc1ccc(COC(Cn2ccnc2)c2ccc(Cl)cc2Cl)c(Cl)c1 (configuration not stated) | 1 | 2 | 23* | . | 102* | 27* | 2
COc1ccc(Cn2c(N)c(C(=O)NCc3ccco3)c3nc4ccccc4nc32)cc1 | -1 | 11* | 6 | 1 | 10 | . | . | PP5 conf=11*;PP1 counter 3x=4
CCOc1ccc2nc(N=Nc3c(O)[nH]c(=O)[nH]c3=O)sc2c1 | 9 | 1 | 0 | -5 | -7 | . | .
O=c1[nH]c(O)c(/C=C2\C=Nc3ccc(OCc4ccccc4)cc32)c(=O)[nH]1 | -51 | 0 | 19* | 2 | -11 | 24* | -4
COC(=O)C1=C(c2ccc(-c3ccccc3)c(F)c2)C[C@@H]2CC[C@H]1N2C(=O)NCCNC(C)=O | 0 | 0 | 0 | . | -9 | . | .
CN1C[C@H](CO)C=C2c3cccc4[nH]cc(c34)C[C@H]21 | 21 | 4 | 32* | 2 | -7 | -3 | 1
CCCCCn1c(=O)c(C(=O)Nc2ncccc2C)c(O)c2ccccc21 | ? | 2 | 25* | 5 | -3 | 22* | -3
CN(C)[C@@H]1C(=O)C(C(N)=O)=C(O)[C@@]2(O)C(=O)C3=C(O)c4c(O)ccc(Cl)c4[C@@](C)(O)[C@H]3C[C@@H]12 | -27 | 3 | 6 | 2 | -4 | . | .
CCCCCCC(=O)c1c(O)n(-c2ccccc2OC)c(=O)[nH]c1=O (tested in a mixture with another compound) | 9 | 0 | 0 | -3 | -6 | . | .
COc1ccc2c(c1)CC1(CN2C)C(=O)NC(=O)N(CCc2ccccc2)C1=O (configuration not stated) | -25 | -3 | -1 | 20 | . | . | .
CCN(CC)CCC(=O)O[C@H]1CC[C@]2(C)C3CC[C@@]4(C)C(CC[C@]4(C)O)C3CC[C@H]2C1 (some centres not stated) | -1 | . | . | . | -5 | . | .
CCC(=O)N1CC(=O)Nc2ccc(F)cc2C1c1ccc(F)cc1 (configuration not stated) | -13 | 0 | -2 | -13 | -11 | . | .
CCn1c(O)c(C=Nc2ccc(N3CCOCC3)cc2)c(=O)n(CC)c1=S | 64 | 2 | 6 | -12 | 5 | . | .
COC(=O)C1=C(c2cccc(OCc3ccccc3)c2)C[C@@H]2CC[C@H]1N2C(=O)NCc1ccc(C(C)(C)C)cc1 | 4 | 6 | 20* | . | 29 | 2 | -1
COC(=O)C1=C(c2ccc(-c3ccccc3)c(F)c2)C[C@@H]2CC[C@H]1N2C(=O)NCc1cccc2ccccc12 | 2 | 3 | 23* | . | 16 | 4 | 2
Cc1nccc2c1[nH]c1ccc(Br)cc12 | -6 | 0 | 21* | -5 | -2 | -1 | -1
O=C(N/N=C/c1c(O)n(Cc2ccc(F)cc2)c(=O)[nH]c1=O)c1ccccc1O | 97* | 4 | 21* | -3 | 42 | 10 | -2
CCCn1c(C)c(C(=O)c2cccc3ccccc23)c2ccccc21 | -50 | 3 | 0 | . | 53 | . | .
CN(C)[C@@H]1C(=O)C(C(N)=O)=C(O)[C@@]2(O)C(=O)C3=C(O)c4c(O)cccc4[C@@](C)(O)[C@H]3[C@H](O)[C@@H]12 | -21 | 2 | 44* | 2 | -7 | 20* | -1
CC1CCC(C)(NS(=O)(=O)OCC(Cl)(Cl)Cl)CC1 (configuration not stated) | -13 | 3 | 4 | -32 | 28 | . | .
O=C1NC(=O)N(Cc2ccco2)C(=O)/C1=C/c1ccc(-c2cccc([N+](=O)[O-])c2)o1 | 54 | 1 | 33* | . | 7 | 16* | -7
CCC(=NCc1cc(OC)cc(OC)c1)c1c(O)n(C2CCCCC2)c(=O)[nH]c1=O | -4 | 1 | -2 | -6 | 16 | . | .
